From PubChem BioAssay (NCI)
The panel holds about 79,000 compounds, 15% with a hit somewhere; the sample as a whole holds those more often. Active and inactive are the calls of the source. Cut-off read from the data, not from the text of the source: active = growth inhibition above about 70%; inactive = the rest.

Key:
[1] = NCI Yeast Anticancer Drug Screen. Data for the wt1 strain (AID 149);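 note: 0% = growth of vehicle-treated wt1 cultures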; conditions: S. cerevisiae wt1 strain (SPY 50644) growth inhibition, stronger effect = higher value
Method in brief: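 Vehicle-normalised growth inhibition; strain wt1; compound exposure.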

[2] = NCI Yeast Anticancer Drug Screen. Data for the rad50EPP+ strain (AID 151);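 note: 0% = growth of vehicle-treated control cultures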; conditions: S. cerevisiae rad50 mutant strain, stronger effect = higher value
Method in brief: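 One strain with a rad50 alteration (rad50EPP+) was compound-treated, its growth then compared to that of vehicle controls.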

[3] = NCI Yeast Anticancer Drug Screen. Data for the mgt1 strain (AID 153); conditions: S. cerevisiae mgt1 mutant growth inhibition, stronger effect = higher value
Method in brief: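 After exposure of the mgt1 yeast mutant to compound, growth was measured and reported as inhibition compared with vehicle controls.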

[4] = NCI Yeast Anticancer Drug Screen. Data for the rad50 strain (AID 155);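 note: 0% = growth of vehicle-only cultures of the same strain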; conditions: S. cerevisiae rad50 strain growth inhibition, stronger effect = higher value
Method in brief: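 A DNA repair-deficient yeast mutant serves as the test organism; compound-induced growth inhibition is calculated against vehicle-treated cells.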

[5] = NCI Yeast Anticancer Drug Screen. Data for the mec2-1 strain (AID 157); conditions: S. cerevisiae mec2-1 strain, stronger effect = higher value
Method in brief: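 Test agents were screened against the mec2-1 yeast strain, with defined DNA repair or cell cycle alteration. Growth was scored as inhibition against vehicle-only controls.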

[6] = NCI Yeast Anticancer Drug Screen. Data for the rad14 strain (AID 159);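 note: 0% = growth of vehicle-treated control cultures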; conditions: S. cerevisiae rad14 strain growth inhibition, stronger effect = higher value
Method in brief: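 Vehicle-treated cultures served as the baseline for growth inhibition of a DNA repair-mutant yeast strain exposed to each compound.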

[7] = NCI Yeast Anticancer Drug Screen. Data for the sgs1 mgt1 strain (AID 161);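 note: 0% = growth of cultures given vehicle only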; conditions: S. cerevisiae sgs1 mgt1 strain, stronger effect = higher value
Method in brief: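 Read-out: growth inhibition vs vehicle controls. Cells: mutant yeast strain deficient in DNA damage repair.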

[8] = NCI Yeast Anticancer Drug Screen. Data for the CLN2oe strain (AID 163);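 note: 0% = growth of vehicle-only control cultures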; conditions: S. cerevisiae CLN2oe strain, stronger effect = higher value
Method in brief: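 Here, growth inhibition in a cell-cycle-altered yeast strain after compound exposure was quantified against vehicle control growth.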

[9] = NCI Yeast Anticancer Drug Screen. Data for the bub3 strain (AID 167); conditions: S. cerevisiae bub3 mutant strain, stronger effect = higher value
Method in brief: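 Inhibition values come from growth of compound-treated mutant yeast normalised to vehicle-treated controls.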

[10] = NCI Yeast Anticancer Drug Screen. Data for the wt2 strain (AID 169);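 note: 0% = growth of vehicle-treated yeast cultures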; conditions: S. cerevisiae wt2 strain growth inhibition, stronger effect = higher value
Method in brief: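 Genetically defined yeast strains from a DNA-repair/cell-cycle panel were used. Compound-exposed yeast growth was measured, and the inhibition was calculated relative to vehicle treatment.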

[11] = NCI Yeast Anticancer Drug Screen. Data for the mlh1 strain (AID 171);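 note: 0% = growth of vehicle-treated control cultures of the same strain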; conditions: S. cerevisiae mlh1 strain growth inhibition, stronger effect = higher value
Method in brief: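 Here the genetically defined yeast mutant is grown with each compound, and the extent to which its growth falls below that of vehicle-exposed cells is reported.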

[12] = NCI Yeast Anticancer Drug Screen. Data for the sgs1 strain (AID 173);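 note: 0% = growth of vehicle-only control cultures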; conditions: S. cerevisiae sgs1 mutant, stronger effect = higher value
Method in brief: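 Relative growth inhibition, referenced to vehicle, was determined in a yeast strain with a defined alteration affecting DNA damage repair or cell cycle control after compound exposure.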

[13] = NCI Yeast Anticancer Drug Screen. Data for the mlh1 rad18 strain (AID 175); conditions: S. cerevisiae mlh1 rad18 strain growth inhibition, stronger effect = higher value
Method in brief: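 In this whole-cell yeast screen, a strain with altered DNA damage repair is challenged with compound, and its growth is measured against matched vehicle-treated controls.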

[14] = NCI Yeast Anticancer Drug Screen. Data for the rad18 strain (AID 177); conditions: S. cerevisiae rad18 mutant growth inhibition, stronger effect = higher value
Method in brief: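 Screen uses a yeast strain with a defined lesion in DNA damage repair; compound effect is read as loss of growth compared to untreated vehicle cultures.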

[15] = NCI Yeast Anticancer Drug Screen. Data for the rad52 strain (AID 147);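 note: 0% = growth of vehicle-treated control cultures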; conditions: S. cerevisiae rad52 mutant growth inhibition, stronger effect = higher value
Method in brief: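 Measured: yeast growth inhibition. System: strain with a defined DNA damage repair alteration. Reference: vehicle-treated control cultures.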

[16] = NCI Yeast Anticancer Drug Screen. Data for the cln2 rad14 strain (AID 165);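 note: 0% = growth equal to vehicle treated cultures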; conditions: S. cerevisiae cln2 rad14 strain, stronger effect = higher value
Method in brief: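 Growth of compound-exposed yeast (cln2 rad14 genotype) measured and expressed as inhibition relative to vehicle.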

[17] = at 5.0 µM (retest, dose inferred, filed as 0.5)
[18] = at 50.0 µM (retest, dose inferred, filed as 5.0)

Measured: growth inhibition

Oc1c(Br)cc(Br)cc1C1CCCCC1
active: [1]; at 33.0 µM 97% | [1]; at 100.0 µM 98% | [2]; at 100.0 µM 87% | [3]; at 33.0 µM 97% | [3]; at 100.0 µM 98% | [4]; at 33.0 µM 95% | [4]; [18] 99% | [4]; at 50.0 µM 89.2% | [4]; at 100.0 µM 96% | [5]; [17] 71% | [5]; at 33.0 µM 96% | [5]; [18] 99% | [5]; at 50.0 µM 90.8% | [5]; at 100.0 µM 98% | [6]; at 33.0 µM 97% | [6]; at 100.0 µM 98% | [7]; [18] 98% | [7]; at 50.0 µM 91.8% | [8]; at 33.0 µM 98% | [8]; at 100.0 µM 99% | [9]; at 33.0 µM 96% | [9]; [18] 98% | [9]; at 50.0 µM 89.8% | [9]; at 100.0 µM 97% | [10]; at 33.0 µM 91% | [10]; at 100.0 µM 96% | [11]; at 33.0 µM 91% | [11]; at 100.0 µM 96% | [12]; at 33.0 µM 95% | [12]; at 100.0 µM 97% | [13]; [18] 100% | [13]; at 50.0 µM 87.1% | [14]; at 33.0 µM 93% | [14]; at 100.0 µM 97%
inactive: [1]; at 1.2 µM -21% | [1]; at 3.7 µM -12% | [1]; at 11.0 µM -6% | [2]; at 1.2 µM 9% | [2]; at 3.7 µM 9% | [2]; at 11.0 µM 23% | [2]; at 33.0 µM 39% | [3]; at 1.2 µM 8% | [3]; at 3.7 µM 13% | [3]; at 11.0 µM 22% | [4]; at 1.2 µM -8% | [4]; at 3.7 µM -9% | [4]; [17] 39% | [4]; at 11.0 µM 5% | [5]; at 1.2 µM -9% | [5]; at 3.7 µM -3% | [5]; at 11.0 µM 5% | [6]; at 1.2 µM -22% | [6]; at 3.7 µM -4% | [6]; at 11.0 µM 3% | [7]; [17] -16% | [8]; at 1.2 µM 22% | [8]; at 3.7 µM 13% | [8]; at 11.0 µM 27% | [9]; at 1.2 µM 7% | [9]; at 3.7 µM 19% | [9]; [17] 4% | [9]; at 11.0 µM 25% | [10]; at 1.2 µM -23% | [10]; at 3.7 µM -22% | [10]; at 11.0 µM -15% | [11]; at 1.2 µM -26% | [11]; at 3.7 µM -12% | [11]; at 11.0 µM -5% | [12]; at 1.2 µM -25% | [12]; at 3.7 µM -16% | [12]; at 11.0 µM 10% | [13]; [17] 44% | [14]; at 1.2 µM -16% | [14]; at 3.7 µM 1% | [14]; at 11.0 µM 15%

[N-]=[N+]=NC1=C(c2ccccn2)C(=O)c2cccc3cccc1c23
active: [15]; at 100.0 µM 75% | [2]; at 33.0 µM 74% | [2]; at 100.0 µM 93% | [4]; [18] 71% | [4]; at 100.0 µM 71% | [7]; at 50.0 µM 71.4% | [8]; at 100.0 µM 74%
inactive: [15]; at 1.2 µM 2% | [15]; at 3.7 µM 4% | [15]; at 11.0 µM 24% | [15]; at 33.0 µM 50% | [2]; at 1.2 µM 9% | [2]; at 3.7 µM 16% | [2]; at 11.0 µM 31% | [4]; at 1.2 µM 2% | [4]; at 3.7 µM 3% | [4]; [17] 7% | [4]; at 11.0 µM 5% | [4]; at 33.0 µM 53% | [4]; at 50.0 µM 67.2% | [5]; at 1.2 µM 5% | [5]; at 3.7 µM 7% | [5]; [17] -5% | [5]; at 11.0 µM 14% | [5]; at 33.0 µM 37% | [5]; [18] 40% | [5]; at 50.0 µM 63.8% | [5]; at 100.0 µM 61% | [6]; at 1.2 µM 2% | [6]; at 3.7 µM 5% | [6]; at 11.0 µM 11% | [6]; at 33.0 µM 26% | [6]; at 100.0 µM 63% | [7]; [17] -7% | [7]; [18] 28% | [8]; at 1.2 µM -3% | [8]; at 3.7 µM 1% | [8]; at 11.0 µM 5% | [8]; at 33.0 µM 35% | [16]; [17] 38% | [16]; [18] 31% | [16]; at 50.0 µM 67% | [9]; at 1.2 µM -1% | [9]; at 3.7 µM 4% | [9]; [17] -11% | [9]; at 11.0 µM 18% | [9]; at 33.0 µM 24% | [9]; [18] 59% | [9]; at 50.0 µM 69.6% | [9]; at 100.0 µM 61% | [10]; at 1.2 µM -1% | [10]; at 3.7 µM -1% | [10]; at 11.0 µM 5% | [10]; at 33.0 µM 26% | [10]; at 100.0 µM 63% | [11]; at 1.2 µM 4% | [11]; at 3.7 µM -2% | [11]; at 11.0 µM 7% | [11]; at 33.0 µM 19% | [11]; at 100.0 µM 42%
